Assay outcomes (PubChem BioAssay)
The list is not random: actives were taken first. Their share in the collection is about 2.6%.
Cruzain noTriton = cruzain (T. cruzi) inhibition without detergent; Potency, µM, for the others: max response, negative = inhibition, usual class: inhibitors; purified cruzain, Z-FR-AMC fluorescence, no detergent; 200,000 compounds, 2.3% hits;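 note: plate controls were enzyme without inhibitor for no effect and buffer without enzyme for full effect; nearly all actives have a fitted effect of over 40% in size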
Target sequence (P25779 123-467 limits assumed): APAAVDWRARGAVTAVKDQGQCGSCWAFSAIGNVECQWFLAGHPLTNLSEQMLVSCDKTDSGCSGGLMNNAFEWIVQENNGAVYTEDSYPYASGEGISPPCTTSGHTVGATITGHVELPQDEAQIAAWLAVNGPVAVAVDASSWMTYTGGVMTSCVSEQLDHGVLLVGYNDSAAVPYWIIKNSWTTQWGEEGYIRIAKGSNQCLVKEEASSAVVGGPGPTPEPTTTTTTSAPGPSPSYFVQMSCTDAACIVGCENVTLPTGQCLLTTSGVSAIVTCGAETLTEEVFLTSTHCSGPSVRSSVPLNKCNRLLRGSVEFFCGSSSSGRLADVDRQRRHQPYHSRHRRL
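Detergent-free condition (0.00005% Triton X-100) in acetate buffer pH 5.5 with DTT. 1.5 nM enzyme and compound were pre-mixed 15 min, then 2 uM Z-FR-AMC substrate added; reaction progress from fluorescence change between first and third reads (60 s).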
Cruzain Triton = inhibitors of Trypanosoma cruzi cruzain with detergent; P25779; purified cruzain, Z-FR-AMC fluorescence, 0.01% Triton; Potency, µM, for inactives: max response, negative = inhibition, actives largely listed as inhibitors; 200,000 compounds, 0.43% hits; AID 1478;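 note: plate controls were neutral wells for no effect and buffer without enzyme for full effect; nearly all actives have a fitted effect of over 40% in size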
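Compounds were screened in titration against cruzain (1.5 nM) with 0.01% Triton X-100 to counter colloidal aggregation. Activity was the AMC fluorescence increase over 60 s after adding 2 uM Z-FR-AMC at pH 5.5.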
Starred values were filed as active, the others as inactive; ? = inconclusive. Calls come from the whole dose curve; as a rule, active = well fitted curve in the direction sought with a large enough effect; inconclusive = small, poorly fitted or top-dose-only effect, or another doubt; inactive = no such curve, though single readings can be large; an effect the other way counts as inactive or inconclusive. Potency is the fitted concentration of half-maximal effect.

SMILES | Cruzain noTriton | Cruzain Triton
Cc1c(Cc2ccccc2)sc(N)c1C(N)=O | ? | -5.7%
COCCNC(=O)CSc1nnc(NC(=O)Nc2ccc(C)cc2)s1 | 10.3% | -1.0%
COc1ccccc1CNC(=O)CC(c1ccc(F)cc1)N1Cc2ccccc2C1=O (stereo unspecified) | -3.4% | -4.2%
O=C(/C=C/c1ccco1)NC(=S)Nc1cccc(-c2nc3ccccc3o2)c1 | 10µM* | -8.2%
c1ccc2[nH]c(CSc3nc4ccccc4s3)nc2c1 | 15.8µM* | ?
Cc1cc(N2CCCCC2)nc2ccc(NC(=O)CCC(=O)N3CCN(c4cccc(Cl)c4)CC3)cc12 | ? | 15.8µM*
Cc1ccc(-c2nnn(CC(=O)N(c3cccc(O)c3)C(C(=O)NC(C)(C)C)c3cccs3)n2)o1 (stereo unspecified) | 6.5% | -7.4%
Cc1ccc(Cl)cc1N1CCN(C(=O)CCC(=O)Nc2ccc3nc(N4CCC(C)CC4)cc(C)c3c2)CC1 | 9.2% | -1.6%
O=C(N/N=C/C=C\c1ccccc1[N+](=O)[O-])c1ccccn1 | 4.2% | -9.4%
CCOC(=O)c1c(NC(=S)Nc2ccc(Cl)cc2)sc(C)c1C | 3.98µM* | -3.5%
C=C(C)CSc1nc(-c2ccccc2)cc(-c2ccc(OC)cc2)c1C#N | -28.7% | -4.1%
COc1ccc(C2=C(C)C(=O)N(Cc3ccc(C(=O)Nc4cccc(F)c4)cc3)S2(=O)=O)cc1 | ? | -15.9%
O=C(N/N=C\C=C\c1ccco1)c1cc(-c2ccc3ccccc3c2)n[nH]1 | 15.8µM* | -10.3%
CCc1c(C)c2cc3c(c(C)c2oc1=O)OCN(CCc1ccccc1F)C3 | -3.4% | -5.7%
N#Cc1c(-c2ccccc2)cc(-c2ccccc2)nc1SCc1nnc(-c2ccccc2)o1 | 5.01µM* | -1.1%
N#Cc1c(C(F)(F)F)cc(-c2cccs2)nc1SCC(=O)Nc1ccccc1F | 7.7% | -1.8%
COc1ccc(Cn2c(O)c(C=Nc3ccc(OC)cc3)c3ccccc3c2=O)cc1 | 12.6µM* | -2.9%
CCc1nnc(NC(=O)CSc2nc(-c3ccccc3)cc(-c3ccc(F)cc3)c2C#N)s1 | 7.94µM* | 3.4%
COc1ccc(Cl)cc1Nc1nc(-c2sc(NC(=O)C(C)(C)C)nc2C)cs1 | -24.4% | 1.9%
Cc1ccccc1-n1c(SCC(N)=O)nc2sc(-c3ccccc3)cc2c1=O | 10.0% | -5.1%
CCn1c2ccccc2c2cc(/C=N/NC(=O)c3ccc(O)cc3)ccc21 | 25.1µM* | ?
NNC(=O)c1ccc(COc2ccccc2)cc1 | 8.8% | -1.3%
O=C(CSc1nc2c(cnn2-c2ccc(F)cc2)c(=O)[nH]1)N1CCCCC1 | -13.0% | -2.2%
Cc1ccc(NC(=O)Cn2ncn3c(cc4ccccc43)c2=O)cc1C | -29.3% | -4.4%
O=S(=O)(Nc1ccc(-c2ccc(N3CCCC3)nn2)cc1)c1ccc(OC(F)(F)F)cc1 | 11.5% | -6.7%
SMILES | Cruzain noTriton | Cruzain Triton
O=C(Nc1ccc(F)cc1)c1ccc(COc2ccccc2)cc1 | 12.6µM* | -1.1%
COc1ccc(C(=O)NNC(=S)NC(=O)c2cc(-c3ccccc3)nc3ccccc23)cc1 | ? | -1.0%
Brc1ccc(/C=C/C=N/Nc2nc3ccccc3s2)cc1 | 3.98µM* | -1.0%
Cc1ccc(NC(=O)c2c(C)oc3ccc(O)c(CN4CCCCCC4)c23)cc1 | ? | -8.6%
O=C(Nc1ccc(F)cc1)C1CCN(S(=O)(=O)c2ccc3c(c2)CCCN3C(=O)C2CCC2)CC1 | 6.9% | -1.6%
Cc1ccc2nc(Cl)c3cc(C(=O)N(C)C4CCCCC4)sc3c2c1 | -11.8% | -3.1%
COc1ccc([N+](=O)[O-])cc1NS(=O)(=O)c1ccccc1 | -0.5% | -7.0%
COc1ccc(/C=N/NC(=O)CCn2c3ccccc3c3ccccc32)cc1OC | ? | -8.4%
CN(c1ccccc1)S(=O)(=O)c1ccc(Cl)c(C(=O)Nc2nc3ccccc3[nH]2)c1 | ? | -2.5%
CCOC(=O)CSc1nc2cc(C(=O)NCc3ccco3)ccc2c(=O)n1-c1ccc(F)cc1 | 10µM* | -1.2%
O=C(Nc1ncc(Cc2cccc(Cl)c2)s1)C1CCCO1 (stereo unspecified) | -3.6% | -2.6%
COc1ccc(CCNC(=O)C2CCN(c3nc4ccccc4nc3C(F)(F)F)CC2)c(OC)c1 | -3.7% | 3.6%
Cc1ccc(NC(=O)N2CC3CCCN3c3ccccc32)cc1Cl (stereo unspecified) | 31.6µM* | -16.4%
Cc1cccn2c(=O)c3cc(C(=O)N(Cc4ccccc4)C(C)C)sc3nc12 | ? | -6.9%
O=C(NNC(=O)c1cc2cc3ccccc3nc2s1)c1cccc(C(F)(F)F)c1 | 25.1µM* | -10.4%
COc1ccccc1NS(=O)(=O)c1cc(NC(=O)Nc2ccccc2)ccc1N1CCCCC1 | 3.16µM* | 1.7%
N#C/C(=C\c1c[nH]c2ccccc12)C(=O)Nc1ncc(Cc2ccc(Cl)cc2Cl)s1 | 7.94µM* | -1.5%
O=C(c1ccc2c(c1)N(Cc1cccc(Cl)c1)C(=O)c1ccccc1S2(=O)=O)N1CCCCC1 | 1.9% | -3.7%
COc1ccc(CCn2c(C)cc(C(=O)CSc3nc(N)cc(=O)[nH]3)c2C)cc1 | 25.1µM* | 0.3%
S=C1NCCc2ccccc2C1c1ccccc1 (stereo unspecified) | 31.6µM* | ?
Cc1cccc(N2CCN(C(=O)c3ccc4c(c3)N(Cc3cccc(Cl)c3)C(=O)c3ccccc3S4=O)CC2C)c1 (stereo unspecified) | -18.5% | -1.2%
Cc1ccc(N2C(=O)[C@@H]3[C@H](C2=O)[C@H]2C=CC=NN2[C@@H]3C(=O)Nc2ccc(Cl)cc2)cc1 | -0.6% | -8.1%
O=S(=O)(c1ccccc1)N1CCN(c2nc3ccccc3s2)CC1 | -3.9% | 4.3%
COc1ccc(N(Cc2ccccc2)S(=O)(=O)c2cccc(C(=O)NC3=NCCS3)c2)cc1 | 25.1µM* | 3.9%
Cc1ccc(C(=O)NCC(=O)OC(C)C(=O)NCCC2=CCCCC2)cc1C (stereo unspecified) | ? | 22.4µM*
SMILES | Cruzain noTriton | Cruzain Triton
O=C(CSc1nc(-c2cccs2)cc(C(F)(F)F)n1)NCc1ccco1 | -0.4% | -4.0%
CC(=O)c1c(C)[nH]c(C(=O)COC(=O)CCSc2ccccc2)c1C | ? | 15.8µM*
COc1cc(OC)cc(C(=O)N/N=C/c2ccc(OC)c(COc3ccc(F)cc3)c2)c1 | -23.4% | -5.9%
Cn1c(=O)cc(OCC(=O)N2CCN(c3ccc(F)cc3)CC2)c2ccccc21 | -5.6% | 0.3%
N[C@@](C(=O)O)(c1ccc(P(=O)(O)O)cc1)C1CC1 | 10.2% | 0.4%
CC1CCC(NC(=O)Cn2ncc3c4ccccc4n(Cc4ccc(Cl)cc4)c3c2=O)CC1 (stereo unspecified) | 2.3% | -2.4%
c1ccc2sc(Nc3nc4cc5c(cc4s3)OCO5)nc2c1 | 25.1µM* | 1.4%
NC(N)=Nc1nc(CSCC/C(N)=N\S(N)(=O)=O)cs1 | 12.6µM* | 25.1µM*
COc1ccc(C(CNC(=O)c2oc3ccc(C)cc3c2C)N2CCOCC2)cc1 (stereo unspecified) | 1.1% | -2.2%
